High-throughput results deposited in PubChem BioAssay by National Center for Advancing Translational Sciences (NCATS).
ELG1 DNA repair: blocks ELG1-dependent DNA repair in HEK293T cells | HEK293T ELG1-luciferase reporter, luminescence, 16 h; DNA damage induced by 5-fluorouridine | Potency, µM (titrated, usually from 46.1 µM), without a hit: at the top dose activity change, negative = inhibition, most hits filed as inhibitors | 330,000 compounds, 2.3% hits; also: potency is read from the fitted curve at half-maximal effect; nearly all actives have a fitted effect of over 55% in size
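HEK293T cells expressing luciferase-tagged ELG1 (2,000/well) received 5-Fluorouridine plus compound or DMSO for 16 hr at 37 °C. Luciferase was read by ONE-Glo luminescence after 30 min at room temperature.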
TSHR antagonist: blocks TSH signaling through the human TSH receptor; P16473; TSHR-expressing cells, TSH-stimulated cAMP HTRF, 2 h; hits give low values; activity change, negative = inhibition, % at 11.5 µM; 330,000 compounds, 0.2% hits; AID 504810;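 active = activity change below a set negative limit, meaning inhibition stronger than a set level, cut at about -70% in these data; inconclusive = activity change between two set negative limits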
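Freshly harvested TSHR cells receive pin-tooled compound, then EC80 TSH at 4nM final. After 2 hours at 37 deg C, antibody in lysis buffer and cAMP-d2 are added; 30 minutes at ambient temperature precede the HTRF read.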
Gal4-VP16 FLuc: Gal4-VP16 reporter inhibition counter-screen; Drosophila S2 Gal4-VP16 UAS-luciferase, luminescence, 20 h; Potency, µM (series often up to 53.6 µM), for the others: top-dose activity, negative = inhibition, hits mostly inhibitors; 310,000 compounds, 3.5% hits;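 also: Gal4-VP16 expression switched on by copper sulfate through the metallothionein promoter; potency is read from the fitted curve at half-maximal effect; nearly all actives have a fitted effect of over 50% in size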
RORg inh: inhibitors of mouse ROR gamma transcriptional activity; P51450; Potency, µM (top dose mostly 53.6 µM), for the others: top-dose activity change, negative = inhibition, most hits filed as inhibitors; Drosophila S2 Gal4-RORgamma UAS-luciferase reporter, 20 h; 310,000 compounds, 5.4% hits; also: potency is read from the fitted curve at half-maximal effect; nearly all actives have a fitted effect of over 60% in size
Target sequence (P51450 whole entry, looked up, the tested form may be a part): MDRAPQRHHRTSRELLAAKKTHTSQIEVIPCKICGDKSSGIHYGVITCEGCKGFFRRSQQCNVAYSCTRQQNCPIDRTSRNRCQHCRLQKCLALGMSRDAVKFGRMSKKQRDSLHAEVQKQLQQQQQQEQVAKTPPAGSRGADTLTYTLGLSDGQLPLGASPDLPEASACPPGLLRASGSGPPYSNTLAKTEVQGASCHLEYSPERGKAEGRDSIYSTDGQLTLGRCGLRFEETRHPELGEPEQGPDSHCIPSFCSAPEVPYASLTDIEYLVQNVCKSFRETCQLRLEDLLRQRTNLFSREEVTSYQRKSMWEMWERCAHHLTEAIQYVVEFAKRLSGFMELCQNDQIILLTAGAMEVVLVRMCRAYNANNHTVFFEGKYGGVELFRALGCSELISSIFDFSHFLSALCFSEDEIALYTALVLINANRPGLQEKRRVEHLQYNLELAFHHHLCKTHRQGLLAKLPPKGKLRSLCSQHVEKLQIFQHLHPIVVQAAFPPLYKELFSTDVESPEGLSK
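Luminescence from a UAS-regulated Photinus luciferase reporter in stably transfected Drosophila Schneider cells is measured; decreased signal marks ROR gamma inhibition. Fusion expression is induced by 700 uM copper sulfate for 20 hr.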
B2AR arrestin: agonists driving beta-arrestin recruitment to human beta2-adrenergic receptor | beta-arrestin recruitment to beta2AR, cell-based reporter | Potency, µM (doses to about 46.1 µM), inactives show top-dose activation, actives largely listed as activators | 330,000 compounds, 0.02% hits | AID 492947;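 also: potency is read from the fitted curve at half-maximal effect; 0% = DMSO controls and full agonism = EC100 isoproterenol or metaproterenol; nearly all actives have a fitted effect of over 65% in size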
Numbers without * were called inactive; ? = inconclusive; . = no result shown; [ ] = another dose, or the depositor's remark. Only some compounds are listed: those with a hit (about 7.5% of all), similar ones and a draw of the others. Unless noted, calls follow the shape of the dose curve; as a rule, active = well fitted curve in the direction sought with a large enough effect; inconclusive = small, poorly fitted or top-dose-only effect, or another doubt; inactive = no such curve, though single readings can be large; an effect the other way counts as inactive or inconclusive. Unless noted, % is scaled to controls: 0 for no effect and ±100 for the full control effect.

SMILES	ELG1 DNA repair	TSHR antagonist	Gal4-VP16 FLuc	RORg inh	B2AR arrestin
O=C(CSc1ncnc2scc(-c3ccccc3)c12)N1CCN(Cc2ccc3c(c2)OCO3)CC1	?	-13.9	?	22.4µM*	0.0%
CN(C)S(=O)(=O)c1cccc(NC(=O)c2ccc(COc3ccccc3)cc2)c1	11.6µM*	-40.5	6.31µM*	-44.2%	-0.4%
NC(=S)NNc1cc(Cl)cc(Cl)c1	-19.6%	-5.4	3.98µM*	2.24µM*	-1.0%
CCOc1ccc(C(=O)Nc2ccc(N3CCN(C)CC3)cc2)cc1[N+](=O)[O-]	2.1%	-4.8	-17.0%[10 µM]	-1.5%	-0.1%
COc1ccc(-c2nc(CS(=O)CC(=O)NCc3ccc4c(c3)OCO4)c(C)o2)cc1OC (stereo not given)	14.6µM*	2.7	-16.6%	?	-0.3%
CN(C(=S)Nc1ccc(Oc2ccccc2)cc1)C1CCCCC1	?	-18.9	?	-42.4%[10 µM]	0.5%
Cc1ccnc(NC(=O)COc2ccccc2[N+](=O)[O-])c1	?	-6.3	?	11.2µM*	-0.9%
COc1cccc(C(=O)N/N=C(/CCC(=O)O)c2ccccc2)c1	15.2%	1.9	25.4%	?	2.8%
COCC(=O)N/N=C\c1ccccc1OC/C=C/c1ccccc1	-5.3%	-28.2	-16.6%	-4.2%	0.0%
CC1CCN(C(=O)c2[nH]cnc2C(=O)NCCCCCNC(=O)OC(C)(C)C)CC1	-8.9%	10.9	.	.	0.3%
Cn1nc(C(F)(F)F)c(C#N)c1N1CCN(c2ccc(F)cc2)CC1	10.3µM*	-22.2	4.9%	-1.0%	-0.1%
O=C(NCCCN1CCOCC1)c1ccc2c(c1)N(Cc1ccc(Cl)cc1)C(=O)c1ccccc1S2=O (stereo not given)	19.7%	-97.3*	-11.6%	-14.4%	-1.1%
Cc1ccc(C)c2[nH]c(=O)c(CN(CC3CCCO3)C(=O)NC3CCCCC3)cc12 (stereo not given)	8.2µM*	-2.3	-0.8%	0.9%	0.1%
O=C(NC(=S)Nc1ccccn1)c1ccc([N+](=O)[O-])cc1	?	-3.3	11.2µM*	5.01µM*	0.3%
O=C(N[C@@H](Cc1ccccc1)C(=O)OCc1ccccc1)c1nc[nH]c1C(=O)NC(c1ccccc1)c1ccccc1	-1.2%	12.2	5.62µM*	3.55µM*	-0.1%
CCNC(=O)/C(C#N)=C/c1c(N2CCN(c3ccccc3)CC2)nc2ccccn2c1=O	14.4%	1.7	0.2%	-2.4%	0.2%
CC1CN(S(=O)(=O)c2cc(C(=O)N(CCc3ccccc3)Cc3ccccc3)ccc2Cl)CC(C)O1 (stereo not given)	23.1µM*	-5.1	.	.	-0.1%
Cc1ccc(NC(=O)CCC(=O)N/N=C/c2cc([N+](=O)[O-])ccc2O)cc1	?	-0.1	14.1µM*	12.6µM*	-0.4%
NNC(=S)NCCc1ccccc1	13.5%	-12.8	10µM*	3.55µM*	0.8%
CCCCCC(=O)O[C@H](CC(=O)O)C[N+](C)(C)C	.	.	-8.1%	12.8%	.
Cc1cccc(NC(=S)NNC(=O)c2csc(C)c2)c1	?	3.9	?	5.01µM*	-0.2%
O=[N+]([O-])c1cccc(/C=N/Nc2nc(NCc3ccccc3)nc(N3CCOCC3)n2)c1O	20.6µM*	-22.4	-16.0%	1.3%	-0.3%
COc1ccccc1CN(Cc1cc2c(C)ccc(C)c2[nH]c1=O)Cc1nnnn1Cc1ccco1	18.4µM*	-7.3	.	4.9%[0.365 µM]	-0.1%
CC(=O)c1ccc(N2CCN(C(=O)C3CCCN(c4ncnc5c4nc4n5CCCCC4)C3)CC2)cc1 (stereo not given)	2.31µM*	-19.6	-13.2%	6.5%	-0.1%
CC(=O)OCC1OC(c2cc(C)cc(C)c2)C=CC1OC(C)=O (stereo not given)	.	.	-7.1%[10 µM]	3.1%[10 µM]	.
Cc1cc(C)nc(Sc2ncnc(N)c2[N+](=O)[O-])n1	?	-5.0	8.91µM*	6.31µM*	0.4%
CCCc1nc([N+](=O)[O-])c(S(=O)(=O)c2ccccc2)n1CC(C)C	-21.9%	15.6	?	?	2.9%
CC(=O)c1c(C)[nH]c(C(=O)NNC(=O)COc2cc(C)cc(C)c2)c1C	0.3%	-11.0	.	.	-1.3%
CN(C)/C=C1\C(=O)Nc2ccccc21	-0.7%	-5.7	-2.1%	-13.2%	0.0%
Cc1ccccc1-c1n[nH]c(=S)n1Cc1ccccc1	25.6%	-47.7	-2.7%	2.0%	-0.6%
